Screening data from PubChem BioAssay.
In the library only some 5.7% were active in any assay of this set; here they are far more common.
hgDAF-12 ag – hgDAF-12 agonism, primary luciferase screen; HEK293 GAL4-hgDAF12 UAS-luciferase reporter, agonist luminescence; normalized to butyrate control; activation, % at 6.8 µM; hit rate 1.8% among 370,000; AID 687014;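 active means activation above a cutoff set at the mean of all screened compounds plus 3 SD, cut at about 10% in these data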;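 further: 0% = DMSO wells and 100% = sodium butyrate wells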
DAX1 inh-1 – inhibitors of human orphan nuclear receptor DAX1 (NR0B1); P51843; HEK293 Gal4-DAX1 luciferase reporter, luminescence; inhibition, % at 6.75 µM; hit rate 0.99% among 340,000;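 active means inhibition above the mean over all tested compounds plus 3 SD, cut at about 4.2% in these data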;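 further: 0% = DAX1-transfected cells with DMSO and 100% = empty-vector control cells with DMSO; inhibition shows as a rise in luminescence from relieved DAX1 repression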
ssDAF-12 act – activates DAF-12 receptor from parasite S. stercoralis | HEK293 ssDAF-12/GRIP1 lit1-tk-luc reporter, luminescence; % of 3 µM dafachronic acid response | activation, % at 6.8 µM | hit rate 1% among 370,000;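 active means activation above the mean over all tested compounds plus 3 SD, cut at about 0.9% in these data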;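 further: 0% = DMSO-only wells and 100% = 3 µM delta7-dafachronic acid wells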
AHR act – activates the human aryl hydrocarbon receptor; AHR-responsive luciferase reporter cells, luminescence; activation, % at 5 µM; hit rate 2.5% among 320,000; in the data active means activation above about 47%;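 further: 0% = vehicle wells and 100% = reference agonist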
hcDAF12 agonist – activators of H. contortus DAF-12 nuclear receptor; HEK293 hcDAF-12 lit1-tk-luc reporter, luminescence; 0% DMSO, 100% Δ7-dafachronic acid; activation, % at 6.8 µM; hit rate 1.4% among 370,000; AID 652067;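 active means activation above the mean of all tested compounds plus 3 SD, cut at about 5.5% in these data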;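 further: 100% = response to 3 µM Δ7-dafachronic acid high control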
DAX1 inh-2 – DAX1 (NR0B1) inhibition, primary screen; HEK293T StAR-luciferase reporter, SF-1/DAX-1 repression relief; inhibition, % at 6.8 µM; hit rate 1.1% among 370,000; AID 652010;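 active means inhibition above the mean over all tested compounds plus 3 SD, cut at about 3.6% in these data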;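 further: 0% = DAX-1 cells with DMSO and 100% = cells lacking DAX-1 with DMSO; higher inhibition means more luminescence from relief of DAX-1 repression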
The depositor's hits bear a star.

Results for CCOc1ccc(NS(=O)(=O)c2ccc(C(=O)NCC3(N(C)C)CCCCC3)cc2)cc1 ?
hgDAF-12 ag: 1; DAX1 inh-1: 1; ssDAF-12 act: -2; AHR act: 4; hcDAF12 agonist: 0; DAX1 inh-2: 4

What do the screens show for `O=C(NC1CCSC1=O)C1CCCCC1` (centres undefined)?
hgDAF-12 ag: 0; DAX1 inh-1: 2; ssDAF-12 act: -2; AHR act: -2; hcDAF12 agonist: 0; DAX1 inh-2: 1

How did O=C(NCCCn1ccnc1)c1cc([N+](=O)[O-])cc([N+](=O)[O-])c1 do in these assays?
hgDAF-12 ag: 6; DAX1 inh-1: -1; ssDAF-12 act: -1; AHR act: 48*; hcDAF12 agonist: -2; DAX1 inh-2: 0

How did CN(C)S(=O)(=O)c1ccc(C(=O)N2CCN(C(=O)C3CCCO3)CC2)cc1 (centres undefined) do in these assays?
hgDAF-12 ag: 3; DAX1 inh-1: 0; ssDAF-12 act: -1; AHR act: -1; hcDAF12 agonist: -2; DAX1 inh-2: 1

Results for COc1ccc(NC(=O)c2ccccc2NC(=O)CSc2ccc(C)cc2)cc1 ?
hgDAF-12 ag: 3; DAX1 inh-1: 1; ssDAF-12 act: -1; AHR act: 2; hcDAF12 agonist: 5.9*; DAX1 inh-2: 1

How did Cc1nc2c(-c3ccc(F)cc3)cnn2c(N)c1-c1ccccc1 do in these assays?
hgDAF-12 ag: -15; DAX1 inh-1: -1; ssDAF-12 act: -3; AHR act: -7; hcDAF12 agonist: -7; DAX1 inh-2: -2

Results for COc1ccc(S(=O)(=O)N2CCOC23CCN(S(=O)(=O)c2ccccc2)CC3)cc1 ?
hgDAF-12 ag: 2; DAX1 inh-1: 4.3*; ssDAF-12 act: -1; AHR act: 1; hcDAF12 agonist: -1; DAX1 inh-2: 1

What do the screens show for `CN(C)S(=O)(=O)Oc1ccsc1C(=O)Nc1cccc(Cl)c1Cl`?
hgDAF-12 ag: -2; DAX1 inh-1: -2; ssDAF-12 act: -1; AHR act: 60*; hcDAF12 agonist: 0; DAX1 inh-2: 0

How did COc1ccccc1Cc1c(-c2ccc(F)cc2)nc2ccc(Br)cn12 do in these assays?
hgDAF-12 ag: 8; ssDAF-12 act: 1.3*; hcDAF12 agonist: 3; DAX1 inh-2: 0

How did Cn1cc(C(=O)c2ccccc2)cc1-c1nc2ccccc2n1C do in these assays?
hgDAF-12 ag: -1; DAX1 inh-1: -1; ssDAF-12 act: -2; AHR act: 8; hcDAF12 agonist: -1; DAX1 inh-2: -1

What do the screens show for `COc1ccc(-c2cc3nc(C)n(N)c(=O)c3s2)cc1`?
hgDAF-12 ag: -9; DAX1 inh-1: -9; ssDAF-12 act: -3; AHR act: -8; hcDAF12 agonist: -4; DAX1 inh-2: -1

What do the screens show for `Cc1ccc(C(=O)Nc2ncc(Cc3ccc(F)cc3)s2)o1`?
hgDAF-12 ag: 7; DAX1 inh-1: 2; ssDAF-12 act: 0; AHR act: 2; hcDAF12 agonist: 5; DAX1 inh-2: 4.2*

What do the screens show for `CCOC(=O)/C(C#N)=C1\SS/C(=C(/C#N)C(=O)OCC)S1`?
AHR act: 2

How did Cc1csc(NC(=O)c2cccn2C)n1 do in these assays?
hgDAF-12 ag: 12*; DAX1 inh-1: 2; ssDAF-12 act: 0; AHR act: 3; hcDAF12 agonist: 5; DAX1 inh-2: 3

Results for CCc1ccc(NC(=O)Cn2c(SC)nc3ccccc32)cc1 ?
hgDAF-12 ag: -1; DAX1 inh-1: -1; ssDAF-12 act: 0; AHR act: 78*; hcDAF12 agonist: 1; DAX1 inh-2: -1

What do the screens show for `Cc1onc(-c2ccccc2)c1C(=O)Nc1nc2c(s1)C(=O)CC(C)(C)C2`?
hgDAF-12 ag: 1; DAX1 inh-1: -1; ssDAF-12 act: -1; AHR act: 0; hcDAF12 agonist: -3; DAX1 inh-2: -1

What do the screens show for `COc1ccc(OC)c(CNC(=O)c2nn(C)c3c2CS(=O)(=O)c2ccccc2-3)c1`?
hgDAF-12 ag: -1; DAX1 inh-1: 1; ssDAF-12 act: -1; AHR act: 11; hcDAF12 agonist: 0; DAX1 inh-2: 3

How did COc1ccc(Cl)cc1NC(=O)Nc1cnccn1 do in these assays?
hgDAF-12 ag: 3; DAX1 inh-1: 0; ssDAF-12 act: 0; AHR act: 53*; hcDAF12 agonist: 0; DAX1 inh-2: -1

Results for CC(C)[C@H](NC(=O)C1CC1)C(=O)N1CCC[C@H]1C(=O)NCc1ccccc1 ?
hgDAF-12 ag: -1; ssDAF-12 act: -1; hcDAF12 agonist: 0; DAX1 inh-2: 1

What do the screens show for `N=c1ncn(Cc2ccccc2)c2nc(SCCOc3ccccc3)[nH]c12`?
hgDAF-12 ag: -1; DAX1 inh-1: -1; ssDAF-12 act: -1; AHR act: 4; hcDAF12 agonist: -1; DAX1 inh-2: 0

How did CC(=O)N(/N=C1\Sc2ccccc2C1=O)c1cccc(C)c1 do in these assays?
hgDAF-12 ag: 5; DAX1 inh-1: 1; ssDAF-12 act: 0; AHR act: 76*; hcDAF12 agonist: 2; DAX1 inh-2: 2

What do the screens show for `CN(C)S(=O)(=O)c1ccc(C(=O)NCCC(=O)N2CCCC2)cc1`?
hgDAF-12 ag: -1; DAX1 inh-1: 1; ssDAF-12 act: -1; AHR act: 5; hcDAF12 agonist: -2; DAX1 inh-2: 0

How did COc1cc2c(cc1OC)/C(=C/C(=O)c1cccc([N+](=O)[O-])c1)NCC2 do in these assays?
hgDAF-12 ag: -4; DAX1 inh-1: -2; ssDAF-12 act: -2; AHR act: 79*; hcDAF12 agonist: -6; DAX1 inh-2: -1

How did Nn1c(SCC(=O)Nc2ccc(F)cc2)nnc1-c1ccccn1 do in these assays?
hgDAF-12 ag: 2; DAX1 inh-1: 1; ssDAF-12 act: -1; AHR act: 48*; hcDAF12 agonist: 0; DAX1 inh-2: 0

What do the screens show for `COc1ccc(-c2sc3cc4c(cc3c2-c2ccc(OCCN3CCOCC3)cc2)OCO4)cc1`?
hgDAF-12 ag: 1; DAX1 inh-1: 1; ssDAF-12 act: -1; AHR act: 1; hcDAF12 agonist: -1; DAX1 inh-2: 1

What do the screens show for `Nc1ccc2oc(-c3cc(Br)ccc3Cl)nc2c1`?
DAX1 inh-1: -2; AHR act: 49*

Results for CC1(C)O[C@@H]1COc1c2ccoc2cc2oc(=O)ccc12 ?
hgDAF-12 ag: 2; DAX1 inh-1: 0; ssDAF-12 act: 0; AHR act: 70*; hcDAF12 agonist: -2; DAX1 inh-2: 0

What do the screens show for `COc1ccc(CCN2C(=O)c3cccc4cccc(c34)C2=O)cc1OC`?
hgDAF-12 ag: 2; DAX1 inh-1: 0; ssDAF-12 act: 0; AHR act: 70*; hcDAF12 agonist: 1; DAX1 inh-2: 0
